In PubChem BioAssay AID2235 (The Scripps Research Institute Molecular Screening Center, 2010):
The whole screen tested about 320,000 compounds, of which about 2,800 (0.88%) were called active. The entries come from a sample that favours actives as a whole. A number with no mark means an inactive call.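 The calls were made as follows: active = inhibition above the mean inhibition of all tested compounds plus 3 SD, computed separately for each screening campaign (cut at about 15% in these data); inactive = the rest.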

Each compound was assayed against Serine/threonine-protein phosphatase PP1-alpha catalytic subunit (Homo sapiens) (UniProt P62136) (assay: PP1-alpha phosphatase inhibitors, primary screen, counter-screen for PP5 inhibitor project, biochemical, fluorescence, OMFP substrate, single point (AID 2235)). Settings: purified PP1alpha, at 6.7 µM, hits give high values.
Chain of Serine/threonine-protein phosphatase PP1-alpha catalytic subunit (Homo sapiens) (P62136 whole entry, looked up): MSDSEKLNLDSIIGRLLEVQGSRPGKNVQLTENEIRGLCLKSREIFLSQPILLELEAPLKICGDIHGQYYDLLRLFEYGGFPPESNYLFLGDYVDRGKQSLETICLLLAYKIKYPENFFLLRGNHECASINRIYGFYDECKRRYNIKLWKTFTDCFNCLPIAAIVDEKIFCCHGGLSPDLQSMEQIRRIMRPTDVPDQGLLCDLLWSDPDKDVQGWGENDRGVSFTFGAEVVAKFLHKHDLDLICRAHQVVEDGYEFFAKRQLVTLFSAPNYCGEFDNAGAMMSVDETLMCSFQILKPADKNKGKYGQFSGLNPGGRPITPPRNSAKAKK
`O=C(Nc1ccc2ccccc2c1)Nc1ccc2snnc2c1` showed an inhibition of 13.3%.
`CCCCn1c(SCc2ncc(-c3ccccc3)o2)nc2cc(S(N)(=O)=O)ccc21` was tested, and the inhibition was 17.9% (active).
For `CC(C)n1ncc2c(C(=O)NCc3ccccc3CN(C)C)cc(C3CC3)nc21`, the inhibition was 3.23%.
In the case of `CCOc1cccc(-c2nn3c(-c4ccccn4)nnc3s2)c1`, the inhibition is reported as 16.3% (active).
With `Cc1ccc(CSCC2Nc3ccc(C(=O)N4CCN(c5ccc(F)cc5)CC4)cc3NC2=O)cc1` (stereo not given) the inhibition was 17.7% (active).
For `CCC(=O)N1CCN=C1SCc1ccc(F)cc1`, the inhibition was -1.6%.
`CCOc1ccc(-c2n[nH]c(=S)n2/N=C/c2cc3c(cc2[N+](=O)[O-])OCO3)cc1` showed an inhibition of 1.23%.
In the case of `CN(CCOc1ccccc1)C(=O)c1cc(-c2ccco2)nc2ccccc12`, the inhibition is reported as 11%.
In the case of `Cc1nc(NC(=O)C2CCCCC2)sc1C`, the inhibition is reported as -0.06%.
In the case of `O=C(CN1CCN(Cc2ccccc2)CC1)NC(c1ccccc1)c1ccccc1`, the inhibition is reported as 10.6%.
Work on `COc1cc(S(=O)(=O)N2CCOCC2)ccc1NC(=O)COc1ccc(N(C)S(=O)(=O)c2ccc(C)cc2)cc1` yielded an inhibition of 5.5%.
`CSCc1nnc(NC(=O)c2ccc(S(=O)(=O)N3CCCCC3C)cc2)o1` (stereo not given) was tested, and the inhibition was 16.8% (active).
`Cc1c(CC(=O)N2CCN(C(=O)C3COc4ccccc4O3)CC2)c(=O)oc2c(O)c(O)ccc12` (stereo not given) gave an inhibition of 3.96%.
`COc1cc(Br)c(-c2sc(Nc3ccccc3)n[n+]2-c2ccccc2)cc1OC` showed an inhibition of -0.57%.
`CC1(C)CC(=O)C(N=Nc2ccc(S(=O)(=O)N3CCCCCC3)cc2)=C(O)C1` gave an inhibition of -0.81%.
`O=C(CSc1ccccc1F)NC1CCS(=O)(=O)C1` (stereo not given) gave an inhibition of -3.59%.
`COc1cccc(N2CCN(c3ccc4nnc(CCC(=O)N5CCN(C)CC5)n4n3)CC2)c1` gave an inhibition of -3.98%.
`CC(C)(C)c1ccccc1NC(=O)CN1C(=O)NC2(CCCC2)C1=O` was tested, and the inhibition was -2.93%.
`O=C(Nc1cccc(F)c1)c1cc(-c2ccco2)nc2ccccc12` was tested, and the inhibition was 17% (active).
Compound `CCn1c(COc2cccc(OC)c2)nnc1SCC(=O)N1CCOCC1` has an inhibition of -1.11%.
`C=CCNC(=O)CC12CC3CC(C1)CC(CC(=O)NCC=C)(C3)C2` was tested, and the inhibition was -3.18%.
`CN(C)CCNC(=O)c1[nH]nc2c1CCc1ccccc1-2` showed an inhibition of -1.2%.
With `CCn1cc(CNC(=O)c2cc([N+](=O)[O-])c(C)c([N+](=O)[O-])c2)cn1` the inhibition was -2.81%.
For `COc1ccc(/C=C/C(=O)OCC(=O)NCc2cccs2)cc1OC`, the inhibition was -2.5%.
Work on `CN(C(=O)COC(=O)c1nc(Cl)ccc1Cl)C1CCS(=O)(=O)C1` (stereo not given) yielded an inhibition of -2.63%.
For `COc1ccc(/C=N/NC(=O)Nc2ccc3nsnc3c2)c(OC)c1`, the inhibition was 15.8% (active).
Compound `C=C(Br)Cn1c(CCCC)nc2ccccc21` has an inhibition of -2.53%.
Work on `COc1ccc(NC(=S)SC)cc1OC` yielded an inhibition of -7.31%.
For `O=C(Nc1ccccc1N1CCN(C(=O)c2ccccc2)CC1)c1ccco1`, the inhibition was 0.05%.
With `Cc1cccc(Nc2nnc(SCC(=O)c3c(N)n(C4CC4)c(=O)[nH]c3=O)s2)c1C` the inhibition was -0.71%.
`COc1ccc2nc(NC(=O)NC3CCCCC3)sc2c1` showed an inhibition of 0.1%.
`CCc1sc(C(=O)N2CCN(CC(=O)Nc3cccc(F)c3)CC2)cc1C` gave an inhibition of -1.08%.
In the case of `CCCCCN(C(=O)NC(=O)Nc1cccc(C)c1C)S(C)(=O)=O`, the inhibition is reported as 4.61%.
In the case of `C=CCN(CC=C)S(=O)(=O)c1ccc(C(=O)Nc2nc3c(s2)CCc2ccccc2-3)cc1`, the inhibition is reported as 25.9% (active).
For `CCC(C)N(C(=O)CSc1nnnn1-c1ccccc1OC)C1CCS(=O)(=O)C1` (stereo not given), the inhibition was -1.76%.
`O=C(CN1C(=O)NC(Cc2ccccc2)(Cc2ccccc2)C1=O)NCC1CCCCC1` gave an inhibition of -3.39%.
`COCCCn1c(-c2cccs2)nc2nc3ccccc3nc21` showed an inhibition of -1.53%.
Work on `CCN(CC(=O)Nc1ccc(NC(C)=O)cc1)C(=O)CSC(=S)N1CCCC1` yielded an inhibition of -1.09%.
`CC(=O)Nc1ccc(S(=O)(=O)N2CCn3cccc3C2C)cc1` (stereo not given) was tested, and the inhibition was 0.86%.
`[2H]C(CCOS(N)(=O)=O)c1ccccc1` (stereo not given) gave an inhibition of -3.22%.
Work on `O=c1cc(O)nc(SCc2ccccc2Cl)[nH]1` yielded an inhibition of 3.47%.
For `CS(=O)(=O)N(Cc1nc2sc3c(c2c(=O)[nH]1)CCCC3)C1CCCCC1`, the inhibition was 1.31%.
`CCCCC(=O)Nc1ccc(C(=O)Nc2cc(C(F)(F)F)ccc2Cl)cc1` showed an inhibition of 1.1%.
`C#CCOCCOCCOCCNc1nc(N2CCN(C(=O)CCCCCCCCCCNC(=O)Cn3cc(CCCCCN)nn3)CC2)nc(N2CCN(C(=O)CCCCCCCCCCNC(=O)[C@H](CO)n3cc(CCCSC)nn3)CC2)n1` was tested, and the inhibition was 64.7% (active).
`O=C(O)c1ccccc1OCc1ccccc1Cl` showed an inhibition of -3.14%.
For `C=CCn1c(=NC(=O)c2ccc(S(=O)(=O)N3CCCC3)cc2)sc2cc(NC(C)=O)ccc21`, the inhibition was 21.1% (active).
`COc1ccc(N2CCN(S(=O)(=O)c3ccc4c(c3)NC(=O)C(C)C(=O)N4)CC2)cc1` (stereo not given) showed an inhibition of -1.74%.
`CC(=O)N1CCCc2cc(S(=O)(=O)N3CCCC(C(=O)N4CCN(c5cccc(Cl)c5)CC4)C3)ccc21` (stereo not given) showed an inhibition of -0.49%.
In the case of `CN=C(c1ccccc1)c1c(C)cccc1C`, the inhibition is reported as 2.55%.
`O=C(Cn1cc(-c2nnnn2-c2ccc(Cl)cc2)c(=O)c2ccccc21)c1ccccc1` showed an inhibition of 1.68%.
In the case of `Cc1ccc(Nc2nc(CSc3nnnn3-c3ccccc3)cc(=O)[nH]2)cc1`, the inhibition is reported as 37.6% (active).
`OCCNc1nc(Nc2ccc(Cl)c(Cl)c2)nc2ccccc12` was tested, and the inhibition was 23.4% (active).
In the case of `CCN(c1ccccc1)S(=O)(=O)c1ccc(C(=O)Nc2nccs2)cc1`, the inhibition is reported as 1.49%.
With `Cc1cc2nc3c(=O)n(Cc4ccccc4)c(=O)[nH]c3nc2cc1N` the inhibition was 2.81%.
`Cc1cc(C)nc(-n2nc(C)cc2NC(=O)c2ccc(F)cc2F)n1` was tested, and the inhibition was -0.61%.
